Screens deposited in PubChem by National Center for Advancing Translational Sciences (NCATS).
ELG1 genotoxic: induces genotoxicity in HEK293T cells with luciferase-tagged ELG1 | Potency, µM (highest dose often 46 µM), actives largely listed as activators | 330,000 tested, 1.3% active | AID 504466 | HEK293T ELG1-luciferase reporter, luminescence, 16 h; note: nearly all actives have a fitted effect of over 60% in size
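Screening used a luciferase reporter fused to human ELG1 in HEK293T cells. Luminescence was read on a CCD plate imager after 16 hr exposure and 30 min ONE-Glo incubation.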
FLuc modulator: inhibits or activates purified firefly luciferase, miR-21 counter-screen. Potency, µM (series often up to 57.5 µM), hits mostly inhibitors. purified FLuc, Km substrates, luminescence inhibition. P08659. 360,000 tested, 6.9% active; note: nearly all actives have a fitted effect of over 55% in size
Target sequence (P08659 whole entry, looked up): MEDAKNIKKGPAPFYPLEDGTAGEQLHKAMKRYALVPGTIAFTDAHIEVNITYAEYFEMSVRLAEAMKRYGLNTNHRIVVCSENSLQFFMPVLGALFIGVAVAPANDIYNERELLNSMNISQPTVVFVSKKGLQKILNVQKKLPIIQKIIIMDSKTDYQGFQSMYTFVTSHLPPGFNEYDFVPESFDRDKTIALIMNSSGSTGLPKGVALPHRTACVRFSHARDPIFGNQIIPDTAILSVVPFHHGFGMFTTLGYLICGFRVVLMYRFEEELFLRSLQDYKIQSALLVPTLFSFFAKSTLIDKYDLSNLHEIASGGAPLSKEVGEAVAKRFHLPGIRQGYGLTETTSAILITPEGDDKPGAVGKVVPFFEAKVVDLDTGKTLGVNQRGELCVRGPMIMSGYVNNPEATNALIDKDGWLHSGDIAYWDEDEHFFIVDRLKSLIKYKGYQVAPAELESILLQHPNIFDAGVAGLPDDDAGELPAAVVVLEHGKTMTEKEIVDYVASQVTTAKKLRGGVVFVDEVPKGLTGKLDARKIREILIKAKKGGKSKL
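Purified P. pyralis luciferase (10nM final) with 10uM D-luciferin and 10uM ATP (Km levels) in 50mM Tris acetate pH 7.5, 10mM Mg acetate, 0.01% Tween-20, 0.05% BSA; qHTS 6-point titration, ~60 µM downward; luminescence read.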
KinaseGlo FLuc: counter-screen: inhibitors of Kinase-Glo firefly luciferase. 200,000 tested, 0.28% active. Potency, µM (doses to about 38.3 µM), actives largely listed as inhibitors. Kinase-Glo luciferase, ATP luminescence, 8 min; note: nearly all actives have a fitted effect of over 60% in size
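Kinase-Glo luciferase light output from ATP and luciferin was measured with 10 uM ATP, within the enzyme's linear range. Buffer: 50 mM imidazole pH 7.2, 50 mM KCl, 7 mM MgCl2, 0.01% Tween 20, 0.05% BSA; luminescence read after 8 min at ambient temperature.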
Rab9 prom act: activators of Rab9 promoter; Huh7 Rab9 promoter-luciferase reporter, luminescence, 24 h; Potency, µM (highest dose often 9.22 µM), hits mostly activators; 320,000 tested, 2.8% active; note: nearly all actives have a fitted effect of over 60% in size
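Cells were plated at 1500 per well in reduced-serum medium with 10% FBS and left 2 h. Compound in DMSO was then added for 24 h at 37 °C. Reporter signal was read by luminescence after 10 min with luciferase detection reagent.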
NPC1 promoter act: activates the NPC1 promoter; Huh7 NPC1 promoter luciferase reporter, 24 h; Potency, µM (highest dose often 9.22 µM), usual class: activators; 320,000 tested, 2.4% active; AID 485313; note: nearly all actives have a fitted effect of over 60% in size
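Huh7 reporter cells (NPC1 promoter driving luciferase) are dosed with compound for 24 h at 37 °C, 5% CO2; luciferase detection reagent is then added and luminescence measured after 10 min at ambient temperature.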
SMN2 splice enh: enhancers of SMN2 splice variant expression; AID 1458; 210,000 tested, 2.8% active; Potency, µM (titrated, usually from 46.1 µM), actives largely listed as activators; HEK293 SMN2-luciferase splicing reporter, luminescence, 30-36 h; note: nearly all actives have a fitted effect of over 55% in size
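HEK293 cells carry an SMN2 minigene-luciferase reporter in which exon 7 inclusion puts luciferase in frame. Cells were seeded at 2000 cells/well, attached for 10-12 hours, then exposed to compounds for 30-36 hours at 37C before ONE-Glo luminescence.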
Numbers stand for hits; – = inactive; ? = inconclusive; · = no result given; [ ] = dose if it differs, or a comment. This is a sample that favours compounds with a hit; in the whole collection about 7.4% have one here. Calls come from the whole dose curve; as a rule, active = well fitted curve in the direction sought with a large enough effect; inconclusive = small, poorly fitted or top-dose-only effect, or another doubt; inactive = no such curve, though single readings can be large; an effect the other way counts as inactive or inconclusive.

SMILES	ELG1 genotoxic	FLuc modulator	KinaseGlo FLuc	Rab9 prom act	NPC1 promoter act	SMN2 splice enh
C/C=C/c1ccc(OC(C)[C@@H](O)c2ccc(O)c(OC)c2)c(OC)c1 (some centres not stated)	·	·	–	·	·	–
O=C(NNC(=O)c1cc(-c2ccc(Cl)cc2Cl)nc2ccccc12)Nc1ccccc1	–	6.7µM	–	–	–	–
CN1CC(=O)Nc2cc(C(=O)O)ccc21	·	–	·	·	·	·
COc1ccc(C(=O)CCc2ccccc2)cc1	?	16.9µM	·	?	?	·
COc1ccc(OCc2nc(-c3ccc(OC)c(OC)c3)no2)cc1	·	–	·	·	·	–
COc1ccc(N2C(=O)c3ccccc3NC23CCCC3)cc1	?	?	–	2.51µM	3.98µM	11.2µM
Cc1cccc(-n2nnnc2SCC(=O)c2cc(C)n(Cc3ccco3)c2C)c1	–	–	–	–	–	–
CCN(CC)c1ccc2cc(C(N)=O)c(=N)oc2c1	?	24µM	–	–	–	–
Cc1ccc(/C=N/Nc2nnc(Cc3ccccc3)c(=O)[nH]2)o1	–	–	–	–	–	–
COc1ccc(-c2nc3ccc(C)cc3c(=O)o2)cc1OC	–	3.4µM	·	–	–	·
CC(C)c1ccc(S(=O)(=O)N2CCC(n3c(C(F)(F)F)nc4cccnc43)CC2)cc1	·	–	·	·	·	·
COc1ccccc1C1CC(c2cccs2)=Nc2ccccc2S1 (configuration not stated)	?	?	–	–	–	–
COc1cccc(Nc2ncnc3sc(C)cc23)c1	?	16.9µM	·	?	–	·
CSc1ccc(CCNC(=O)C(C)n2nc(C)c3sc4ccccc4c3c2=O)cc1 (configuration not stated)	·	13.5µM	·	·	·	·
O=C(Nc1cc2c(cc1Cl)OCCCO2)c1ccccc1	6.31µM	13.5µM	–	2.82µM	?	11.2µM
C/C(=N\Nc1ccc(C)c(Cl)c1)c1ccncc1	–	?	·	–	–	·
COc1cc(OC)cc(C(=O)NNC(=O)c2ccccc2Br)c1	–	–	–	–	–	–
COc1ccc(-c2cc3ncc(-c4ccccc4)c(N)n3n2)cc1	?	0.95µM	11µM	1.8µM	1.4µM	11µM
Cc1ccc(OC(=O)c2oc3ccc(F)cc3c2C)c(C)c1	–	7.57µM	–	–	–	–
CC(C)=NN/C(N)=N/C(=S)Nc1ccc(C)cc1	?	4.8µM	–	–	–	–
Cc1ccc(C(=O)O/N=C(\N)Cc2ccc([N+](=O)[O-])cc2)c(Cl)c1	–	21.3µM	·	–	–	·
Cc1cc(C)nc(SCC(=O)c2ccc(F)cc2)n1	–	–	·	–	–	·
O=C(Nc1cc2c(cc1C(=O)O)OCCCO2)c1ccc(F)cc1F	?	21µM	·	–	–	·
COc1ccc(NC(=O)Nc2ccc(OC)cc2)cc1	?	–	–	2.24µM	2.82µM	?
CCC1C(=O)n2nc(-c3ccccc3)cc2N=C1C (configuration not stated)	?	13µM	–	2.8µM	?	13µM
SMILES	ELG1 genotoxic	FLuc modulator	KinaseGlo FLuc	Rab9 prom act	NPC1 promoter act	SMN2 splice enh
COc1cc(/C=N/NC(=O)C[n+]2ccccc2)cc(OC)c1OC	–	–	–	–	–	–
O=C(NC(=S)NC1CCCCCC1)c1cncc(Br)c1	?	?	–	–	?	16µM
CCOc1cc(/C=C2/SC(=S)NC2=O)ccc1OC(=O)c1ccco1	–	23.9µM	–	–	–	–
O=C(Nc1ccccn1)c1cc2cc([N+](=O)[O-])ccc2s1	?	?	–	1.41µM	2µM	?
CCn1c(C)nc2cc(C(=O)NNC(=S)Nc3ccccc3Cl)ccc21	?	17µM	–	?	?	?
COCCn1c(C)cc(C(=O)CN2C(=O)NC3(CCCCCC3)C2=O)c1C	?	10.7µM	·	2µM	2.51µM	·
O=C(NC1=NCCS1)C1COc2ccccc2O1 (configuration not stated)	?	0.24µM	7.9µM	?	0.025µM	·
CC(=O)Nc1ccccc1OCC(=O)c1cc(C)n(Cc2cccs2)c1C	10µM	?	–	–	–	–
C[n+]1c(/C=C/c2ccc3c(c2)OCO3)ccc2ccccc21	?	11µM	–	–	–	–
COc1ccc(-c2noc(-c3ccc(NC(C)c4ccccc4)c([N+](=O)[O-])c3)n2)cc1OC (configuration not stated)	·	11µM	·	·	·	·
COc1ccc(CN(C(=O)c2oc3cc(C)c(C)cc3c2C)C2CCS(=O)(=O)C2)cc1OC (configuration not stated)	–	–	·	–	–	·
CCOc1ccc(-c2cc(CCCC(=O)N3CCN(c4ccc(OC)cc4)CC3)no2)cc1	–	?	–	–	–	–
O=C(O)CC[C@@H](C(=O)O)N1C(=O)[C@@H]2[C@@H]3CC[C@H](C3)[C@@H]2C1=O	·	·	–[7.66 µM]	·	·	–[9.22 µM]
CC(C)C[C@@H](CC(=O)N[C@@H](CCC(=O)O)CC(=O)O)NC(=O)[C@@H]1CNCC[C@H]1NC(=O)C[C@@H](NC(=O)C[C@H](CO)NC(=O)[C@@H]1CNCC[C@H]1N)C(C)C	·	·	–	·	·	–
C=CCOc1ccc(CNc2nccs2)cc1	–	13.5µM	–	–	–	?
Cc1cc(C(F)(F)F)nc(-n2cc(-c3cccc(N)c3)nn2)n1	–	–	·	–	–	·
Nc1nnc(SCC(=O)c2ccco2)s1	–	–	–	–	–	–
Cc1nc(Nc2ccc(Cl)c(Cl)c2)sc1C(=O)Nc1ccccc1	–	?	–	–	–	–
O=C(COc1ccc(Br)cc1)N1CCc2ccccc21	?	9.5µM	·	2.8µM	?	·
COc1ccc(CCNC(=O)c2oc3ccccc3c2C)cc1	–	19µM	·	–	–	·
Cn1c2ccccc2c2nnc(SCC(N)=O)nc21	–	–	·	–[1.84 µM]	–	·
CCCCC[C@H](O)/C=C/C=C\C/C=C\CCCCC(=O)O	·	·	–	·	·	–
CNC(=O)/C(C#N)=C\c1cc(C)n(-c2ccc(N3CCOCC3)cc2)c1C	–	–	–	–	–	·
CC1CC(C)CN(C(=O)c2ccc(-c3ccc([N+](=O)[O-])cc3)o2)C1 (configuration not stated)	–	–	·	?	–	·
COc1ccc(CCNC(=O)c2cc(Nc3cc(C)cc(C)c3)nc3ccccc23)cc1OC	·	6µM	·	·	·	–
SMILES	ELG1 genotoxic	FLuc modulator	KinaseGlo FLuc	Rab9 prom act	NPC1 promoter act	SMN2 splice enh
O=C(/C=C/c1ccccc1F)c1ccoc1	–	12µM	–	–	–	–
CCOC(=O)c1sc(NC(=O)c2sccc2C)cc1C	2.59µM	1.69µM	11.2µM	0.562µM	0.631µM	6.31µM
COC(=O)c1sc(NC(=O)c2oc3ccccc3c2C)nc1C	2.3µM	?	–	?	?	7.1µM
CCC(=O)Nc1ccc(NC(=S)NC(=O)c2oc3ccccc3c2C)cc1	–	–	–	–	–	–
COc1ccc(NC(=O)c2oc3ccccc3c2NC(=O)c2cc(C)cc(C)c2)c(OC)c1	·	–	·	·	·	–
O=C(c1ccccc1)N1CCSc2sccc2C1=O	–	24µM	–	?	?	–
CCCCOc1ccccc1C(=O)Nc1nonc1-c1ccccc1	·	?	·	·	·	–
O=C(CSc1nc2c([nH]c3ccccc32)c(=O)n1-c1ccc(F)cc1)N1CCCCCC1	·	–	·	·	·	·
Cc1ccc(/C=N/NC(=O)c2ccccn2)s1	?	?	?	0.5µM	1.3µM	4µM
